According to PubChem BioAssay:
The source made the active and inactive calls. Unless noted, the rule behind the calls is not given here.

Tests used:
[1] = system: Wnt5a (protein binding on small-molecule microarray); assay: Wnt5a binders on small-molecule microarray, primary screen, biophysical, 635/667 nm fluorescence (AID 1142); conditions: 635 nm fluorescence, higher = more signal;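 note: fluorescence read at 667 nm with signal to noise per printed feature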
[2] = cell viability in Huh7 cells, primary screen, cytotoxicity control for HCV replication inhibitor project, CellTiter-Glo luminescence, basal, 48 h (AID 1143); conditions: Huh7 HCV replicon, higher = more signal, called active from +8 up or from −8 down;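 note: Huh7 hepatoma cells carrying a hepatitis C replication reporter with no stimulus; test concentration not given here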
[3] = P. aeruginosa biofilm formation inhibitors, primary screen, PAO1 strain, BacTiter-Glo luminescence, LB-PBS (AID 1144); conditions: 12 h, higher = more signal
[4] = CREB reporter modulators without forskolin, primary screen, cell-based, PC12, CRE-LacZ reporter, unstimulated (AID 1145); conditions: no forskolin, luminescence, 4.5 h, higher = more signal, called active from +8 up or from −8 down
[5] = CREB reporter modulators under forskolin, primary screen, cell-based, PC12, CRE-LacZ reporter, forskolin-stimulated (AID 1146); conditions: luminescence, 4.5 h, higher = more signal, called active from +8 up or from −8 down;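 note: PC12 cells with 6xCRE LacZ reporter stimulated by forskolin 10 µM; beta-galactosidase reporter signal reflecting CREB driven transcription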
[6] = biological target: Streptavidin (Streptomyces avidinii) (UniProt P22629); assay: streptavidin binders on small-molecule microarray, primary screen, artefact control for SMM compound annotation, biophysical, 635/667 nm fluorescence (AID 1147); conditions: streptavidin binding, higher = more signal;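 note: signal reflects streptavidin binding to arrayed compounds as a control protein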
[7] = small-molecule binders of probe aInhba, primary screen, biochemical, small-molecule microarray, 635/667 nm fluorescence (AID 1148); conditions: higher = more signal;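 note: score merges 667nm spot fluorescence with signal-to-noise for antibody binding to printed compounds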
Torsin-1A (Homo sapiens) [8] = biological target: Torsin-1A (Homo sapiens) (UniProt O14656); assay: torsin A binders from cell lysate, primary screen, small-molecule microarray, wild-type, 635/667 nm (AID 1149); conditions: COS7 hTOR1A-WT lysate, 635 nm fluorescence, higher = more signal
Torsin-1A (Homo sapiens) [9] = biological target: Torsin-1A (Homo sapiens) (UniProt O14656); assay: small-molecule binders of mutant TOR1A in lysate, primary screen, cell lysate, small-molecule microarray, COS7 lysate, 635/667 nm fluorescence (AID 1150); conditions: COS7 hTOR1A mutant lysate, 635 nm fluorescence, higher = more signal;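 note: score pools 667 nm emission and signal to noise measuring lysate protein binding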
[10] = system: Sonic hedgehog protein (Shh); assay: small-molecule binders of Shh protein, primary screen, biochemical, small-molecule microarray, 635/667 nm fluorescence (AID 1151); conditions: small-molecule microarray binding, 635 nm fluorescence; higher = more signal;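 note: Shh protein binding to compounds spotted on small-molecule microarray slides; score combines spot fluorescence intensity with signal-to-noise across triplicate slides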
[11] = E. coli DRC41 culture turbidity changes, primary screen, E. coli filamentation inducer project, strain DRC41, OD650, 48 h (AID 1152);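 note: E. coli MC1000 strain DRC41 lacking acrAB efflux pump and sulA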; conditions: E. coli DRC41 (acrAB sulA), higher = more signal, called active from +8 up or from −8 down
[12] = small-molecule binders of probe aLefty1, primary screen, biochemical, small-molecule microarray, 635/667 nm fluorescence (AID 1153); conditions: higher = more signal;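 note: score merges spot fluorescence with signal-to-noise ratio from the scanned slide images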
[13] = PSAC antagonists in infected red cells, primary screen, cell-based, P. falciparum Indochina, OD700, 1 h (AID 1154); conditions: P. falciparum Indochina infected RBC osmotic lysis, higher = more signal, called active from +8 up or from −8 down
[14] = PSAC antagonists in infected red cells, primary screen, cell-based, P. falciparum Indochina, OD700, 2 h (AID 1155);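 note: lysis reports solute entry through the parasite surface anion channel PSAC; channel blockers reduce lysis of infected cells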; conditions: P. falciparum Indochina infected erythrocytes, osmotic lysis OD700; higher = more signal, called active from +8 up or from −8 down
[15] = osmotic lysis modulators in infected erythrocytes, primary screen, PSAC antagonist project, cell-based, P. falciparum Indochina, OD700, 3 h (AID 1156); conditions: higher = more signal, called active from +8 up or from −8 down
[16] = PSAC antagonists in infected red cells, primary screen, cell-based, P. falciparum Indochina, OD700, 18 h (AID 1157); conditions: P. falciparum Indochina infected erythrocytes, osmotic lysis OD700, 18 h; higher = more signal, called active from +8 up or from −8 down
[17] = modulators of S6 phosphorylation in cells, primary screen, cell-based, A549, cytoblot, luminescence, serum-stimulated (AID 1158); conditions: A549 phospho-S6 cytoblot, 5 h, higher = more signal;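 note: serum-stimulated A549 lung adenocarcinoma cells; signal is phosphorylated S6 detected by cytoblot immunostaining with HRP secondary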
[18] = biological target: NADPH oxidase 2 (Homo sapiens) (UniProt P04839); assay: NOX2-dependent H2O2 signal modulators, primary screen, NOX inhibitor project, cell-based, HEK293-NOX2, PMA-stimulated, Amplex Red fluorescence (AID 1159); conditions: 45 min, higher = more signal, called active from +8 up or from −8 down; note: test concentration not given here
[19] = biological target: NADPH oxidase 4 (Homo sapiens) (UniProt Q9NPH5); assay: NOX4-dependent H2O2 signal modulators, primary screen, NOX inhibitor project, cell-based, HEK293-NOX4, tetracycline-induced, Amplex Red fluorescence (AID 1160); conditions: 45 min, higher = more signal, called active from +8 up or from −8 down
[20] = biological target: NADPH oxidase 5 (Homo sapiens) (UniProt Q96PH1); assay: NOX5-dependent H2O2 signal modulators, primary screen, NOX inhibitor project, cell-based, HEK293-NOX5, Amplex Red fluorescence (AID 1161); conditions: HEK293-NOX5, ionomycin, 45 min, higher = more signal
Chain of NADPH oxidase 5 (Homo sapiens) (Q96PH1 whole entry, looked up): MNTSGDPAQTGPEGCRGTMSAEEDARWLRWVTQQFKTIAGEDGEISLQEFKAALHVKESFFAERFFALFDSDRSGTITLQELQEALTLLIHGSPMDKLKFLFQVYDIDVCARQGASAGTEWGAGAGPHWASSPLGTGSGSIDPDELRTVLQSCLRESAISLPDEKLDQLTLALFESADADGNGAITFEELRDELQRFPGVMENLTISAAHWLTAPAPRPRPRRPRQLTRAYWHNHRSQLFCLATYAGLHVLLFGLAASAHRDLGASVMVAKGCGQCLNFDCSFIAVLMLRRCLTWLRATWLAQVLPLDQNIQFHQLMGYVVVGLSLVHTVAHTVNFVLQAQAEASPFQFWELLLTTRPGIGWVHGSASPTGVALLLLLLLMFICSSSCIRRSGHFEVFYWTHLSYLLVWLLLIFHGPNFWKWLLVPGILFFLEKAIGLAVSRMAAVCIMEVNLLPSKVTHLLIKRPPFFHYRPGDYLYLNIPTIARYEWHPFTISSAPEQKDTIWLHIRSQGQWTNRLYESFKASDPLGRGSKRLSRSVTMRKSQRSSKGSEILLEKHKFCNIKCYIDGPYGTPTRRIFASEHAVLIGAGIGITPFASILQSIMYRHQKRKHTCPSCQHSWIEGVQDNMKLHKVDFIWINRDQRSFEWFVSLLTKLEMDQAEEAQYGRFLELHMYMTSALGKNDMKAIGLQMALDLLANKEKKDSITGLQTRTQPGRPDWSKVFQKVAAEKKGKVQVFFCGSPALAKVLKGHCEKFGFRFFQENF

Chain of Torsin-1A (Homo sapiens) (O14656 whole entry, looked up): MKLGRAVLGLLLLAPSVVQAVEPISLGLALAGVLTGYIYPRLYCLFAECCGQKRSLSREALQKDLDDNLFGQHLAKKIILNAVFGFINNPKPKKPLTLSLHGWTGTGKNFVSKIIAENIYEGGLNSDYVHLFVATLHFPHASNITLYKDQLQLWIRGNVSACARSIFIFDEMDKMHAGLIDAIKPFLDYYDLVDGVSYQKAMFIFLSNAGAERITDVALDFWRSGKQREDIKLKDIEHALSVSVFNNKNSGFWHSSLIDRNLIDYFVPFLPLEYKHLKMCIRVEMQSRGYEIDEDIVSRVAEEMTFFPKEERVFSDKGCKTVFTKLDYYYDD
Chain of Streptavidin (Streptomyces avidinii) (P22629 whole entry, looked up): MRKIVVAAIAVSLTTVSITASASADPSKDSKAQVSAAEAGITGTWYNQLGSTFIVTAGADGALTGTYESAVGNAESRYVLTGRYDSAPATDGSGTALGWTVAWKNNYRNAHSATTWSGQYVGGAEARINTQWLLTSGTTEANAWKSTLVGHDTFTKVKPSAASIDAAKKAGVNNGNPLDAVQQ
Chain of NADPH oxidase 2 (Homo sapiens) (P04839 whole entry, looked up): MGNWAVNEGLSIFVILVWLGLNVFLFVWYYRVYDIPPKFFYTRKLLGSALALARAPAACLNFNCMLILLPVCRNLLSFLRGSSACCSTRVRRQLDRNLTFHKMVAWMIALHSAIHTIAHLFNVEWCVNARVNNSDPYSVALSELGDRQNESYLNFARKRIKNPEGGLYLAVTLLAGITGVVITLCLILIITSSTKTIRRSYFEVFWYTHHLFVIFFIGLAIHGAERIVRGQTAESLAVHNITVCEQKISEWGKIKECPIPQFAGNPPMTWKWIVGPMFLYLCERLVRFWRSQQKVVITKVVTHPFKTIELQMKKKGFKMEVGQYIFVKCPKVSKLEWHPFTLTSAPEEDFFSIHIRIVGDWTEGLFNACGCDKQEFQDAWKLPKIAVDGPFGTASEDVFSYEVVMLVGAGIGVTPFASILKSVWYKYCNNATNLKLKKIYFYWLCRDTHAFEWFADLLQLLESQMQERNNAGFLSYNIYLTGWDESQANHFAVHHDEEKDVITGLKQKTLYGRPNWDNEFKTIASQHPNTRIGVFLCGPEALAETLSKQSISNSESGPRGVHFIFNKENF
Chain of NADPH oxidase 4 (Homo sapiens) (Q9NPH5 whole entry, looked up): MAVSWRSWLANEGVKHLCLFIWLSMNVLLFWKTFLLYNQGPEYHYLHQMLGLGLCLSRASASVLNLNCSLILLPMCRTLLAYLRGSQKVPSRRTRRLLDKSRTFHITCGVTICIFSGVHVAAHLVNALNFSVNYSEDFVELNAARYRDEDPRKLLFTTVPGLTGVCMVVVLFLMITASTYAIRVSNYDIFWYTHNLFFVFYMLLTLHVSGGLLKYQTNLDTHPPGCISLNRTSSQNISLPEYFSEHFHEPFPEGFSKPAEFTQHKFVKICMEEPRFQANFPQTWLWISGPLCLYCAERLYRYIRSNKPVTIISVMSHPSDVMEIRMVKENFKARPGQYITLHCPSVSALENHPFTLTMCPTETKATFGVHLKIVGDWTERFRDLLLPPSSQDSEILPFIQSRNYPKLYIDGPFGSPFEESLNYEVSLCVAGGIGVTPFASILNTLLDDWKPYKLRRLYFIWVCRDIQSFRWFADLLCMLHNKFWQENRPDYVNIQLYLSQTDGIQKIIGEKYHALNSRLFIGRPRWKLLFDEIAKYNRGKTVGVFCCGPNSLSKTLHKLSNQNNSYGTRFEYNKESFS

Compound	composite z-score [1]	z-score [2]	z-score [3]	z-score [4]	z-score [5]	composite z-score [6]	composite z-score [7]	composite z-score (Torsin-1A (Homo sapiens) [8])	composite z-score (Torsin-1A (Homo sapiens) [9])	composite z-score [10]	z-score [11]	composite z-score [12]	z-score [13]	z-score [14]	z-score [15]	z-score [16]	z-score [17]	z-score [18]	z-score [19]	z-score [20]
C[C@]12CCC3c4ccc(OCC5CO5)cc4CCC3C1CC[C@@H]2O (stereo not given in full)	0.201	-1.78 (inactive)	-0.168 (inactive)	2.75 (inactive)	0.806 (inactive)	0.699	0.0561	0.114	0.241	-0.0357	-0.186 (inactive)	-0.0011	24.3 (active)	7.31 (inactive)	0.269 (inactive)	0.663 (inactive)	0.25	1.44 (inactive)	-1.42 (inactive)	-1.74
COC(=O)CC=C1c2ccccc2[C@H](OC)[C@H]1C	0.0034	0.553 (inactive)	0.624 (inactive)	0.478 (inactive)	0.345 (inactive)	-0.0324	0.0275	0.399	-0.127	0.103	0.101 (inactive)	-0.326	0.0311 (inactive)	0.269 (inactive)	-0.0239 (inactive)	-0.0463 (inactive)	-0.882	0.457 (inactive)	0.644 (inactive)	0.199
O=C1C2=CC[C@H]3C(=O)N(C4CCCCC4)C(=O)[C@H]3[C@H]2[C@H](O)[C@@H]2O[C@H]12	-0.272	-8.35 (active)	-0.366 (inactive)	17.1 (active)	30.1 (active)	-0.408	-0.183	-0.695	-0.53	-0.689	-1.95 (inactive)	-0.245	-0.0599 (inactive)	-0.153 (inactive)	0.215 (inactive)	-1.56 (inactive)	-1.01	0.951 (inactive)	0.3 (inactive)	0.952
CCOC(=O)[C@H](CC(C)C)NC(=O)CCC1CC(OC(=O)NCc2ccc3c(c2)OCO3)CC2(CCCC(COC(=O)NCCc3ccccc3OC)O2)O1 (stereo not given in full)	0.08	-0.556 (inactive)	0.162 (inactive)	-0.0755 (inactive)	0.101 (inactive)	0.512	-0.128	-0.0035	0.582	1.19	-1.08 (inactive)	0.0437	-1.67 (inactive)	-0.213 (inactive)	-1.01 (inactive)	-0.143 (inactive)	-0.116	0.0807 (inactive)	0.886 (inactive)	1.24
O=C1C=C[C@@H](O)[C@@H]2[C@@H]3C(=O)N(c4cccc(Oc5ccccc5)c4)C(=O)[C@@H]3CC[C@@H]12	-0.136	-3.63 (inactive)	-0.743 (inactive)	1.43 (inactive)	-0.358 (inactive)	0.061	-0.128	0.96	-0.118	0.64	-1.65 (inactive)	-0.103	0.641 (inactive)	-0.158 (inactive)	-0.441 (inactive)	-1.07 (inactive)	0.249	0.472 (inactive)	-0.433 (inactive)	0.283
CC(CCC(=O)OC[C@H]1O[C@H](C#Cc2ccccc2)C=C[C@@H]1Oc1ccc(C)cc1)=NO[C@@H](C)c1cc(-c2c(C)cc(C)cc2C)no1	-0.693	-0.629 (inactive)	-0.702 (inactive)	0.085 (inactive)	1.02 (inactive)	-0.831	-0.242	-2.59	-1.74	-0.719	0.357 (inactive)	-0.0929	1.34 (inactive)	0.674 (inactive)	1.23 (inactive)	0.221 (inactive)	0.814	0.731 (inactive)	0.344 (inactive)	0.287
COC(=O)[C@H](C)NC(=O)CCC1CC(OC(=O)NCc2ccc3c(c2)OCO3)CC2(CCCC(COC(=O)NCCC(C)C)O2)O1 (stereo not given in full)	0.151	-2.02 (inactive)	-0.174 (inactive)	-0.706 (inactive)	-1.22 (inactive)	0.232	-0.224	0.245	0.593	1.13	-1.06 (inactive)	0.0774	19.8 (active)	4.71 (inactive)	0.3 (inactive)	0.638 (inactive)	0.392	0.738 (inactive)	0.437 (inactive)	0.284
CCN1C(=O)[C@H]2[C@H]3[C@H](O)[C@H](O)CC(=NO[C@@H]4O[C@H](CO)[C@@H](O)[C@H](O)[C@H]4O)[C@H]3CC[C@H]2C1=O	0.534	-1.31 (inactive)	0.427 (inactive)	0.246 (inactive)	0.322 (inactive)	0.473	-0.0873	0.261	0.577	0.47	-0.462 (inactive)	-0.234	-0.875 (inactive)	0.0108 (inactive)	-0.677 (inactive)	0.109 (inactive)	-0.218	1.4 (inactive)	0.422 (inactive)	-1.28
CC(=O)OC[C@H]1O[C@H](CC=NO[C@@H](C)c2cc(-c3c(C)cc(C)cc3C)no2)C=C[C@@H]1OC(C)=O	-0.184	0.125 (inactive)	-0.176 (inactive)	0.173 (inactive)	0.481 (inactive)	0.897	-0.175	0.213	-0.31	0.0602	0.11 (inactive)	-0.101	2.12 (inactive)	0.629 (inactive)	1.12 (inactive)	0.343 (inactive)	-0.194	-1.27 (inactive)	-0.444 (inactive)	-2.99
